Assay results: PMC4552634, “A New Set of Chemical Starting Points with Plasmodium falciparum Transmission-Blocking Potential for Antimalarial Drug Discovery” (PLoS ONE, 2015)
Like-named read-outs stand apart in the source and are kept apart here. In all, about 13,000 compounds went through this assay and about 3,200 (25%) showed an effect of 50% or more. This is one part of the list.

Test system: P. falciparum stage V gametocytes
Set-up: BacTiter-Glo ATP luminescence viability of purified stage V gametocytes in 384-well plates, per cent inhibition versus DMSO
Conditions: 48 h, 5 µM, inhibitor

Structure (SMILES)	% Inhibition [%]	% Inhibition (% Inhibition) [%]
CC(C)Cc1nc2nc(N)nc(N)c2cc1C(C)C [TCMDC-137930]	2.497	–
COc1ccc2nccc([C@@H](O)CN3CCC(NC(=O)C(c4cc5ccccc5o4)N4CCN(c5ccccc5)CC4)CC3)c2c1 (stereo partly drawn) [TCMDC-140989]	28.59	–
CNCc1ccc(-c2ccc3ccnc(N)c3c2)cc1 [TCMDC-136789]	95.61	–
CCOC(=O)CCCc1cc(NC2CCN(C)CC2)nc(Nc2ccc(OC)cc2)n1 [TCMDC-134017]	-45.24	–
COc1cc2ncnc(Nc3ccc(Br)c(Cl)c3)c2cc1OC [TCMDC-131909]	14.07	–
Cc1cn(CC(=O)Nc2cccc(-c3cccc(-c4nc5ccc(C(F)(F)F)cc5[nH]4)c3)c2)c(=O)[nH]c1=O [TCMDC-137036]	18.51	–
Cc1ccc(O)cc1Nc1ccnc2cc(-c3ccccc3)ccc12 [TCMDC-138295]	-25.3	–
CS(=O)(=O)c1ccc(CNCc2ccc(-c3ccc(-c4nc5ccc(F)cc5[nH]4)s3)cc2)cc1 [TCMDC-132900]	4.618	–
CCCCCc1ccc(NC(=O)Nc2ccc(Cn3ncc(N4CCCNCC4)c(Cl)c3=O)cc2)cc1 [TCMDC-133312]	-21.48	–
O=C(Nc1ccc(F)c(F)c1)c1ccc(CN2CCCN(Cc3cccc(O)c3)CC2)cc1 [TCMDC-136390]	-4.727	–
COc1ccc(-c2ccc(NC(=O)c3cccc(C#N)c3)cc2)cc1CN1CCN(C)CC1 [TCMDC-132532]	1.481	–
Cc1cc(N[C@@H](CC(C)C)C(=O)NC2CCCC2)nc(NCc2ccccc2C)n1 [TCMDC-134908]	-12.42	–
COc1ccc(C2=CCN(c3ccc(Cl)c(Cl)c3)C2=O)cc1OCCN1CCCCC1 [TCMDC-138795]	24.05	–
CC(C)(C)c1ccc(C(=O)Nc2ccc(NC(=O)c3ccc([N+](=O)[O-])o3)cc2)cc1 [TCMDC-123733]	-4.108	–
Cc1cc(N)c2cc(NC(=O)/C=C/c3ccccc3Cl)ccc2n1 [TCMDC-139459]	113.2	–
CC(C)C1=C[C@H]2C[C@]3(C4OCCO4)[C@@H]4CC[C@@H](C)[C@H]4C[C@@]2(C(=O)OCC2COCO2)[C@]13C(=O)OC(c1ccccc1)c1ccccc1 (stereo partly drawn) [TCMDC-131949]	-14.13	–
CN1CCCC(CN2CCN(Cc3ccc(-c4cccc(-c5nc6ccccc6[nH]5)c4)cc3)CC2)C1 (stereo not drawn) [TCMDC-133916]	44.74	–
CN1CCN(Cc2ccc(-c3ccc4c(Nc5cc(O)c(F)cc5Cl)ccnc4c3)o2)CC1 [TCMDC-138486]	4.683	–
O=S(=O)(NCCN1CCCC1)c1cccc(-c2ccc(CNCc3ccccc3)cc2)c1 [TCMDC-132240]	108.6	–
O=C(NCc1cccc2ccccc12)C1CCCN(C(=O)c2ccc(O)c(-c3ccc(Cl)c(Cl)c3)c2)C1 (stereo not drawn) [TCMDC-140894]	15.24	–
Cc1ccccc1OCC(O)CN1CCC(C2CCN(CC(O)COc3ccccc3C)CC2)CC1 (stereo not drawn) [TCMDC-131841]	97.67	–
Cc1cccc2nc(-c3ccc(-c4cccc(CNCc5cnn(-c6ccccc6)n5)c4)s3)[nH]c12.O=C(O)C(F)(F)F [TCMDC-132972]	-22.07	–
COc1ccc(-c2ccc(NC(=O)c3cccc(Cl)c3)c(F)c2)cc1CNC(C)C [TCMDC-132766]	31.53	–

Structure (SMILES)	% Inhibition [%]	% Inhibition (% Inhibition) [%]
CCCN(Cc1nnc(-c2cccs2)o1)C(=O)CSc1nnnn1-c1cc(C)cc(C)c1 [TCMDC-125265]	15.05	–
CCCCCCCN1CC[C@@H](CCCc2ccnc3ccc(OCCCCNC(N)=O)cc23)[C@@H](CC)C1 [TCMDC-139835]	110.9	–
CS(=O)(=O)Nc1ccc(OCCCCCCOc2ccc(NS(C)(=O)=O)cc2)cc1 [TCMDC-137531]	17.32	–
O=C(Nc1ccc(-c2cccc(-c3nc4ccc(C(F)(F)F)cc4[nH]3)c2)cc1)c1cccnc1 [TCMDC-136926]	86.45	–
COC(=O)c1ccc(C[C@@H](C)NC[C@H](O)c2cccc(C(F)(F)F)c2)cc1 [TCMDC-131475]	–	15.4
COc1cccc(-c2csc(C(=O)NCC3CCN(Cc4ccc(C(C)C)cc4)C3)c2)c1 (stereo not drawn) [TCMDC-134439]	107.3	–
COc1ccc2nccc([C@@H](O)CN3CCC(NCc4nc5ccc(F)cc5[nH]4)CC3)c2c1 [TCMDC-140651]	-60.2	–
CCCN(Cc1ccc(OCC)cc1)Cc1cc(=O)c2cc(Cl)ccc2[nH]1 [TCMDC-124740]	40.3	–
Cc1ccc(-n2nc3ccc(NC(=O)c4ccc([N+](=O)[O-])o4)cc3n2)cc1C [TCMDC-123655]	20.82	–
COc1ccc(CCn2c(=N)c(C(=O)NC3CCCC3)cc3c(=O)n4ccccc4nc32)cc1 [TCMDC-124552]	4.624	–
COc1ccc2nccc([C@@H](O)CN3CCC(NCc4cnc5c(c4)NC(=O)CS5)CC3)c2c1 [TCMDC-141230]	6.568	–
CCCCCc1cc(O)c2c(c1)OC(C)(C)CC2C1=CCN(Cc2ccccc2)CC1 (stereo not drawn) [TCMDC-131335]	-27.18	–
COc1ccc2c(N/N=C/c3cccc([N+](=O)[O-])c3)cc(C)nc2c1 [TCMDC-142089]	108	–
COc1ccc(-c2ccc(CNC(=O)c3ccc(C#N)cc3)c(F)c2)cc1CN1CCCN(C)CC1 [TCMDC-133368]	-37.75	–
CN(C)CCCNCc1ccc(-c2ccc(F)c(Cl)c2)o1 [TCMDC-125238]	41.34	–
COc1cccc(Nc2c(C(N)=O)cnc3ccc(-c4ccccc4)cc23)c1 [TCMDC-135227]	39.19	–
Cc1ccc(C(C)C)cc1CON1C(N)=NC(N)=NC1(C)C [TCMDC-131323]	26.53	–
COC(=O)c1ccc(CC(C)NCC(O)c2cccc(C(F)(F)F)c2)cc1 (stereo not drawn) [TCMDC-131438]	–	6.787
COc1cc(NC(=O)c2sc(-c3ccc(Cl)cc3)cc2NC(=O)CN2CC[C@@H](O)C2)ccc1OCCN1CCCC1 [TCMDC-135380]	114.3	–
Cc1cccc2nc(-c3ccc(-c4cccc(CN5CCC(N)C5)c4)s3)[nH]c12.O=C(O)C(F)(F)F (stereo not drawn) [TCMDC-133873]	89.08	–
Cc1cc(NCCC(=O)NCCc2ccccc2)nc(NCCc2ccc(F)cc2)n1 [TCMDC-134782]	63.79	–
CC(=O)c1ccc2nc[nH]c(=O)c2c1 [TCMDC-138172]	115.1	–
COc1ccc(CNCc2ccc(F)cc2)cc1-c1cccc(S(=O)(=O)NCCN2CCCC2)c1 [TCMDC-132223]	101.2	–

Structure (SMILES)	% Inhibition [%]	% Inhibition (% Inhibition) [%]
Cc1ccc(NC(=O)c2cc([N+](=O)[O-])ccc2NCc2cccnc2)cc1Cl [TCMDC-124571]	7.674	–
O=C1Nc2cccc3c2C1(CCCCN1CC=C(c2c[nH]c4ncccc24)CC1)CCC3 (stereo not drawn) [TCMDC-140506]	-6.886	–
Oc1cc(Nc2ccnc3cc(I)ccc23)ccc1F [TCMDC-138379]	-46.78	–
O=C(Nc1ccc(Cl)cc1)Nc1cccc(-c2cccc(-c3nc4ccc(C(F)(F)F)cc4[nH]3)c2)c1 [TCMDC-133180]	-47.4	–
Cc1nccn1Cc1cc(C(C)(C)C)c(O)c(C(C)(C)C)c1 [TCMDC-131329]	-8.756	–
O=C(/C=C/c1cc([N+](=O)[O-])ccc1Cl)N1CCC(CCN2CCC(c3c[nH]c4ccccc34)CC2)CC1 [TCMDC-139911]	95.76	–
Cn1nc(-c2ccc(CN[C@@H]3CCc4ccc(O)cc43)cc2)c2cnc(NCCCN3CCCC3)nc21 [TCMDC-135037]	45.21	–
COc1cccc(Nc2nc(C)cc(Nc3cccc(C#N)c3)n2)c1 [TCMDC-133448]	4.259	–
CN(C)CCCNCc1ccc(-c2ccc(CNCCc3ccccc3)cc2)cc1 [TCMDC-141456]	100.3	–
CCN(CC)CCN(Cc1ccc(-c2ccc(C(F)(F)F)cc2)cc1)C(=O)Cn1c(CCc2c(F)ccc(F)c2F)nc(=O)c2ccccc21 [TCMDC-140953]	67.68	–
CCN(CCCN1CCCCC1)c1cc(C)nc(Nc2ccc(Oc3ccccc3)cc2)n1 [TCMDC-132426]	49.81	–
COc1ccc2nccc([C@@H](O)CN3CCC(NCc4cc5ccccn5n4)CC3)c2c1 [TCMDC-141025]	65.1	–
CN(CC(=O)Nc1cc(C(F)(F)F)ccc1-n1cncn1)Cc1ccc2ccccc2c1 [TCMDC-125257]	-1.841	–
CN(C)c1ccc(-c2cscc2C(=O)NC2CCCN(Cc3cccnc3)C2)cc1 (stereo not drawn) [TCMDC-134489]	34.49	–
COC(=O)c1ccc(C[C@@H](C)NC[C@H](O)c2cccc(C(F)(F)F)c2)cc1 [TCMDC-131458]	–	35.35
N=C(NCC1CC1c1ccccc1)c1cccc(C(=N)NCC2CC2c2ccccc2)n1 (stereo not drawn) [TCMDC-137456]	113.7	–
CCNC(=O)Nc1ccc(-c2ccc(-c3nc4cccc(C)c4[nH]3)s2)cc1 [TCMDC-133170]	11.61	–
CN(c1cc(NC(=O)c2ccc(F)cc2)ccn1)C1CCN(Cc2cccc(F)c2)CC1 [TCMDC-135019]	38.57	–
Cc1ccc(NC(=O)c2ccc(CN3CCCN(Cc4cccc(O)c4)CC3)cc2)cc1 [TCMDC-136398]	-12.68	–
CCc1ccc(CN2CCC(NC(=O)c3ccc(-c4ccccc4F)s3)CC2)cc1 [TCMDC-134343]	-3.563	–
COc1ccc(NC(=O)[C@H](CC(C)C)Nc2cc(C)nc(Nc3ccccc3)n2)cc1 [TCMDC-134738]	-4.957	–
CCCCCN1CCCC(CNS(=O)(=O)c2cccc(C(=O)Nc3ccc(C(F)(F)F)cc3)c2)C1 (stereo not drawn) [TCMDC-133672]	-63.4	–
CCCn1c(Sc2ccc(C#N)c([N+](=O)[O-])c2)nnc1-c1ccc(OC)cc1 [TCMDC-135582]	31.08	–
